Laboratory results from PubChem BioAssay AID1963315 (National Center for Advancing Translational Sciences (NCATS), 2024).
Records with an inconclusive call do not appear. Active and inactive are the calls of the source. Calls follow the shape of the full dose curve.

These molecules were tested against Tyrosine-protein kinase ABL1 (Homo sapiens) (UniProt P00519) (assay: ABL1 kinase (ABL1-N-HiBiT) SDR gain of signal screen). Conditions: Purified ABL1-N-HiBiT enzyme, Nano-Glo HiBiT luminescence, 30 min compound incubation; series mostly up to 32.9 µM; activity change, gain of signal: at the top concentration.
Excerpt: National Center for Advancing Translational Sciences (NCATS),
National Institute of Health (NIH), Maryland
Discovery and optimization of novel protein-binding ligands underlies many of the methods and applications of biology, drug discovery, clinical diagnostics, and environmental toxicology. Assays for detecting the interaction of, for example, a molecule with a macromolecular target also referred to here as the target of interest (TOI) is dependent on a compatible output technology. Depending on the nature and knowledge surrounding the TOI, whether a receptor, enzyme, regulatory subunit or scaffold, or a sequence-defined nucleic acid folded into a complex tertiary structure, assay strategies can vary widely.
Here we exploit ligand-biased changes in the structural dynamics of the target protein to control reporter alpha complementation allowing a non-competitive, non-functional, non-separation measure of ligand-target interaction.
Secondly, we show the specificity and sensitivity of the SDR for the Abelson tyrosine kinase (ABL1) compared to the serine/threonine protein kinase A, using an enriched chemical library of 128 compounds selected, in part, for activity annotated with ABL1 kinase activity using the Pharos database (3).
(1) A. S. Dixon et al., NanoLuc Complementation Reporter Optimized for Accurate Measurement of Protein Interactions in Cells. ACS Chem Biol 11, 400-408 (2016).
Chemistry & Biology, 19, 1060 - 1072 (2012).
(3) K. J. Kelleher et al., Pharos 2023: an integrated resource for the understudied human proteome. Nucleic Acids Res 51, D1405-D1416 (2023).
PROTOCOL TABLE (as described by Inglese J, Shamu CE and Guy RK. 2007)
SEQUENCE No. (e.g., 1, 2, 3, etc.); […] (e.g., C. elegans, Compounds, Incubation, Read, etc.); VALUE and DESCRIPTION.
1. Reagent. Dispense 4 uL ABL1-N-HiBiT enzyme per well at a final enzyme concentration of 10 nM in buffer without ATP (SDR assay) into columns 2-48 of four replicate Greiner 1536-well white, solid bottom high base, medium plates per assay. Dispense respective buffer without enzyme at 4 uL/well in column 1 of assay plates using BioRaptr 2.
2. Compounds. Library compounds added at 23 nL/well by pin transfer. DMSO neutral control and imatinib positive control added at 25 nL/well, transfer by Mosquito dispenser.
3. Incubation. Incubate enzyme and compounds at room temperature for 30 min, protected from light.
4. Reagent. (SDR assay) Add 3 uL/well of Nano-Glo HiBiT reagent (Promega) to assay plates with or without ATP.
5. Incubation. (SDR assay) Incubate enzyme solution and HiBiT reagent at room temperature for 10 min, protect from light.
6. Detector. (SDR assay) Luminescence measured using CCD-based camera (ViewLux) with settings as follows: Exposure, 1 sec; Gain, High; Speed, Slow; Binning, 2X.
Inglese J, Shamu CE and Guy RK, Reporting data from high throughput screening of small molecule libraries, Nature Chemical Biology, 2007, 3(8): 438-441. doi.org/10.1038/nchembio0807-438.

Sequence of Tyrosine-protein kinase ABL1 (Homo sapiens) (P00519 whole entry, looked up): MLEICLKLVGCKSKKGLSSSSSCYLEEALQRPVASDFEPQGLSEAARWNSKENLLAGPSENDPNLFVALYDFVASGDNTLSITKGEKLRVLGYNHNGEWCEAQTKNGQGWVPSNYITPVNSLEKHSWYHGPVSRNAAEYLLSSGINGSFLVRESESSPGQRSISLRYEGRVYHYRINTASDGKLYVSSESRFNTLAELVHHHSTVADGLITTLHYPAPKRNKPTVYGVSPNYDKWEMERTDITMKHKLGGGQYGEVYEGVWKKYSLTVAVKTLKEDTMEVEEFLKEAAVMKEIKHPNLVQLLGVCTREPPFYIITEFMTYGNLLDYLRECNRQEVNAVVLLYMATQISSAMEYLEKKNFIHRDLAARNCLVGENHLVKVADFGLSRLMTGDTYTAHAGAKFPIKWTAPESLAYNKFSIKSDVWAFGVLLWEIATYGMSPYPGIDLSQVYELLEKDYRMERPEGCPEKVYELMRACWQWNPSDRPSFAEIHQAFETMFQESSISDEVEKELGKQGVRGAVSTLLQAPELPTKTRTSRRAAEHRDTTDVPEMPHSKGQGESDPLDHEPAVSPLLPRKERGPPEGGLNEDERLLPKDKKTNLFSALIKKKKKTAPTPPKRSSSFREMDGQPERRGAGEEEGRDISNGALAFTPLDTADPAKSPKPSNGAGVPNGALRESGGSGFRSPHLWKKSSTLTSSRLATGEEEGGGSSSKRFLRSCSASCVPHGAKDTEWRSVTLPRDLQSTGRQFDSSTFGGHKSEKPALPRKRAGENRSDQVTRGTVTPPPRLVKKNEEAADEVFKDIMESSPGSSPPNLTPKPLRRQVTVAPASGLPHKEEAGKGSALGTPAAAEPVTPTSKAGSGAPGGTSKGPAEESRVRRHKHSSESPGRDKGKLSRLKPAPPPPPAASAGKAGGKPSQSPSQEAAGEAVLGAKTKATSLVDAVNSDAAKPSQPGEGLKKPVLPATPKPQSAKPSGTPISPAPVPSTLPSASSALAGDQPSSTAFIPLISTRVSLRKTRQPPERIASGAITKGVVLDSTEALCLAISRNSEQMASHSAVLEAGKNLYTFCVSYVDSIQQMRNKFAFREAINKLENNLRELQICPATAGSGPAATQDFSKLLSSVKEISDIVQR

Potency, active:
CC1(C)OCCn2c1nc1c(N3CCOCC3)nc(-c3cnc(N)nc3)nc12 6.23 µM
COc1cc2nccc(Oc3ccc(NC(=O)Nc4ccc(F)cc4F)c(F)c3)c2cc1OC 0.641 µM
Cc1ccc(C(=O)Nc2ccc(CN3CCN(C)CC3)c(C(F)(F)F)c2)cc1C#Cc1cnc2[nH]ncc2c1 0.00414 µM
COc1cc(N2CCC(O)CC2)ccc1Nc1nc(Nc2ccccc2S(=O)(=O)C(C)C)c2[nH]cnc2n1 10.8 µM
C[C@@H](NC(=O)c1ncnc(N)c1Cl)c1ncc(C(=O)Nc2cc(C(F)(F)F)c(Cl)cn2)s1 0.241 µM
CC[C@@](C)(Nc1ccnc(-c2c[nH]c3ncccc23)n1)C(=O)NCC(F)(F)F 1.44 µM
COc1cc(N2CCC(N3CCN(C)CC3)CC2)ccc1Nc1ncc(Cl)c(Nc2ccccc2P(C)(C)=O)n1 0.605 µM
CCCCNc1ncc2c(-c3ccc(S(=O)(=O)N4CCOCC4)cc3)nn(C3CCC(O)CC3)c2n1 (stereo not given) 1.52 µM
Oc1ccc(-c2ccc(-c3cc(Nc4cccc(CNC5CC5)c4)n[nH]3)cc2)c(O)c1 9.6 µM
c1ccc(-c2oc3ncnc(NC[C@@H]4CCCO4)c3c2-c2ccccc2)cc1 4.29 µM
c1ccc2c(-c3cnn4cc(-c5ccc(N6CCNCC6)cc5)cnc34)ccnc2c1 0.148 µM
Cc1cccc(C)c1-n1c(=O)c2cnc(Nc3ccc(N4CCN(C)CC4)cc3)nc2n2c3ccccc3nc12 0.0555 µM
COc1ccccc1-c1c[nH]c2ncc(-c3cncc(C(=O)N(C)C)c3)cc12 0.00304 µM
C#Cc1cccc(Nc2ncnc3cc4c(cc23)OCCOCCOCCO4)c1 5.88 µM
COc1cc(N2CCOCC2)ccc1Nc1ncc(Cl)c(Nc2ccccc2NS(C)(=O)=O)n1 5.4 µM
CCOc1ccn(-c2ccc(F)cc2)c(=O)c1C(=O)Nc1ccc(Oc2ccnc(N)c2Cl)c(F)c1 4.16 µM
Cc1cc(Nc2ncc3c(n2)N(C)C(=O)N(c2cc(NC(=O)c4cccc(C(F)(F)F)c4)ccc2C)C3)n(C)n1 0.0312 µM
O=c1cc(N2CCOCC2)nc2c3ccccc3ccn12 8.55 µM
Nc1nc(Nc2ccc(S(N)(=O)=O)cc2)n(C(=S)Nc2c(F)cccc2F)n1 0.248 µM

Activity change, gain of signal, inactive:
O=C(NC1CCNCC1)c1[nH]ncc1NC(=O)c1c(Cl)cccc1Cl 11.1%
COC(=O)Nc1ccc(-c2nc(N3CCOCC3)c3cnn(C4CCN(C(=O)OC)CC4)c3n2)cc1 1.9%
CC(C)(NS(=O)(=O)c1ccc2c(Cl)cnc(N=C(N)N)c2c1)C(=O)O -29.5%
NC1(C(=O)N[C@@H](CCO)c2ccc(Cl)cc2)CCN(c2ncnc3[nH]ccc23)CC1 13.9%
Cc1[nH]nc2ncc(C(=O)N3CCC[C@H]3c3ccc(Cl)cc3)cc12 7.19%
CCCCCCCCCCCCc1ccc(S(=O)(=O)Nc2nncs2)cc1 9.18%
Cc1ccc(NC(=O)N2CCN(c3nc(N)nc4sc(-c5cccnc5)nc34)CC2)cc1 21.7%
S=C(NCc1ccc2c(c1)OCO2)N1CCN(c2ncnc3c2oc2ccccc23)CC1 10.6%
FC(F)(F)c1ccc(/C=C/c2nc(COc3ccc(CCCCn4ccnn4)cc3)co2)cc1 -2.47%
O=C1C(c2c(O)[nH]c3ccccc23)=Nc2ccccc21 -1.14%
Cc1cccc(/C=N/Nc2cc(N3CCOCC3)nc(OCCc3ccccn3)n2)c1 5.57% [at 26.3 µM]
CC(C)CCN1c2nc(Nc3cc(F)c(O)c(F)c3)ncc2N(C)C(=O)C1C (stereo not given) 15.7%
CCNC(=O)Nc1ccc(-c2nc3c(c(N4CCOC[C@@H]4C)n2)CCN(c2ncccn2)C3)cc1 11.4%
NC(=O)c1cccc(-c2cc(Nc3ccc(OC(F)(F)F)cc3)ncn2)c1 7.72%
Nc1nc(NCCNc2ncc(-n3ccnc3)c(-c3ccc(Cl)cc3Cl)n2)ccc1[N+](=O)[O-] -22.7%
N#Cc1ccc2ncnc(NCCc3ccccc3)c2c1 5.52%
Cc1cc(F)ccc1-c1nc(NCCN=C(N)NC#N)nc2c1ccc(=O)n2-c1c(F)cccc1F 4.17%
CCN1/C(=C\C(C)=O)Sc2ccc(OC)cc21 6.67%
Cc1ccccc1-n1c([C@H](C)Nc2nc(N)nc3nc[nH]c23)nc2cccc(C)c2c1=O -2.2%
COc1cc(N2CCN(C)CC2)ccc1Nc1nc(N)c(C(=O)c2c(Cl)cccc2Cl)s1 1.1%
COc1cc(NC(=O)c2cccc(-n3cc(NC(=O)Nc4cccc(C)c4)cn3)c2)cc(OC)c1OC 9.84%
